Measurements from ChEMBL document CHEMBL4513216, “Probing the Open Global Health Chemical Diversity Library for Multistage-Active Starting Points for Next-Generation Antimalarials” (ACS Infect Dis, 2020).
The campaign covered roughly 68,000 compounds. About 2,700 (4%) showed an effect of 50% or more. What follows is part of a selection rich in strong results, with near analogues and random picks from the rest.

Each molecule was assayed on Plasmodium berghei (assay: Screen against P. berghei liver stage (PbLuc), transformed with Luciferase, at 2uM). Conditions: tested at 2 uM.
Assay type: functional, HepG2
With CC(C)c1nn(C)c(N(C)C)c1CNCC(O)c1ccccc1 (stereo not given) the INHIBITION was 35.65%. Work on CCc1ncncc1C(=O)NCCNS(=O)(=O)c1ccccc1 yielded an INHIBITION of 48.68%. CCc1nc(CNc2nc3c(s2)c(C)nn3C)cs1 gave an INHIBITION of 51.4%. Work on CC(C)c1nn(C)c(N(C)C)c1CNC1CCN(CC2CC2)CC1 yielded an INHIBITION of 10.61%. With COc1cc(N2C[C@@H]3COC[C@]3(COc3ccc(C#N)cn3)C2)ncn1 the INHIBITION was -15.95%. In the case of CCS(=O)(=O)N1CCC2(CC(=O)N(c3ccccc3C)C2)C1 (stereo not given), the INHIBITION is reported as 46.87%. For FC(F)(F)c1ccc(-c2c[nH]c([C@@H]3COCCN3)n2)cc1, the INHIBITION was 64.99%. Molecule CC(C)(C)c1nnc(CN2CCCC(c3cc(C(N)=O)[nH]n3)C2)o1 (stereo not given) has an INHIBITION of -47.97%. Cc1cc(NC(=O)C(C)C)n(-c2nc(C)c(C)c(=O)[nH]2)n1 showed an INHIBITION of 27.11%. Molecule CCO[C@@H]1CC[C@H]2[C@H]1OCCN2C(=O)CC1=CCCCC1 has an INHIBITION of -32.82%. For CCn1ncc2c1CCCC2NCc1ccc(OC)c(C)c1 (stereo not given), the INHIBITION was 27.55%. With Cc1cnn(CCNCC(O)COc2ccc(Cl)cc2Cl)c1 (stereo not given) the INHIBITION was 23.94%. For O=C(NCCn1ccc(-c2ccncc2)n1)C1CC1, the INHIBITION was -19.3%. With CC(C)c1noc(OCC(=O)N2CCCCC2C)n1 (stereo not given) the INHIBITION was 17.48%. In the case of CC(C)c1csc(C2CCCN(C(=O)Cn3ccccc3=O)C2)n1 (stereo not given), the INHIBITION is reported as 54.92%. Work on COc1cccc(CN2CCCC3(CCN(C(=O)[C@H]4CCCO4)C3)C2)c1 (stereo not given in full) yielded an INHIBITION of 21.89%. For COCCN1C(=O)[C@@H]2CC[C@H]1CN(c1ncccn1)C2, the INHIBITION was 57.34%. For OCc1n[nH]c(-c2ccc(F)cc2)n1, the INHIBITION was 27.8%. O=C(NCCn1ccnc1)N1CCN(Cc2cccnc2)CC1 gave an INHIBITION of 58.96%. Molecule Cc1csc(CCNC(=O)c2cc3c(nc2O)CCC(C)C3)n1 (stereo not given) has an INHIBITION of -46.57%. Molecule Cc1ccc(C(=O)NC2CCCCNC2=O)c(=O)[nH]1 (stereo not given) has an INHIBITION of -4.09%. COCc1ncc(CN2CC[C@@](O)(COC)C(C)(C)C2)cn1 was tested, and the INHIBITION was -20.75%. In the case of CCCc1cc(CNC2CCN(c3cc(C)nc(N)n3)CC2)on1, the INHIBITION is reported as -13.81%. Molecule Cc1noc(C(C)C)c1C(=O)NCc1ccc2c(c1)OCCO2 has an INHIBITION of 56.02%. Cc1[nH]ncc1C(=O)N1CCCC(c2ccn[nH]2)C1 (stereo not given) showed an INHIBITION of -1.46%. Work on COc1cc(CNc2cnn(CC(F)F)c2)ccc1O yielded an INHIBITION of 19.18%. Molecule O=C(NCCn1ccnc1)N1CCN(Cc2ccsc2)CC1 has an INHIBITION of -1.3%. Cc1cnn(CC2CCCCN2C(=O)c2c(C)noc2C)c1 (stereo not given) was tested, and the INHIBITION was -13.24%. CC(C(=O)N1CCN(C(=O)c2ccc(F)cc2)CC1)n1ccnc1 (stereo not given) showed an INHIBITION of 54.41%. For Cc1cccc(-c2nc(C)nn2CC(=O)NC2CCCC2)c1, the INHIBITION was 25.74%. For O=C(CCOc1ccccc1)N1CCCC(n2cncn2)C1 (stereo not given), the INHIBITION was 33.5%. With CN1C[C@@H](n2cnc(-c3ccccc3)c2-c2nccn2C)C[C@H]1C(=O)O the INHIBITION was 28.07%. With CCN1C[C@@H]2C[C@H](C(=O)NCc3cccnc3)[C@H](C1)O2 the INHIBITION was -19.81%. In the case of Cc1[nH]ccc1C(=O)N(C)C1CC(=O)N(Cc2ccccc2)C1=O (stereo not given), the INHIBITION is reported as 30.59%. With CC(C)(C)C(=O)NS(=O)(=O)c1ccc(C#N)c(C(F)(F)F)c1 the INHIBITION was 1.52%. With CN(C(=O)COCc1ccccc1)C1CCN(CC2CCOC2)CC1 (stereo not given) the INHIBITION was -11.88%. With CCc1nnc(CN(C)Cc2nc(-c3ccccc3Cl)oc2C)o1 the INHIBITION was 15.84%. CSC1(CNC(=O)N(C)Cc2sccc2C)CCOCC1 was tested, and the INHIBITION was 57.16%. In the case of COc1ccccc1OC1(C(=O)O)CCN(c2ncnc(C)c2C)CC1, the INHIBITION is reported as 60.13%. For O=C(c1ccc(NC2CC2)nc1)N1CCC(Nc2cccnn2)CC1, the INHIBITION was 22.1%. COc1cc(C(=O)N2CC(Oc3ccccc3Cl)C2)ccn1 showed an INHIBITION of 14.88%. For CCc1nn(-c2cc(Oc3cc(C)ccc3C)nc(C)n2)c(N)c1C#N, the INHIBITION was 16.91%. For Cc1cnc(CN2CCN(c3nc(C)cs3)C(C)C2)cn1 (stereo not given), the INHIBITION was 50.3%. In the case of CC(C)(C)c1noc(CCCC(=O)NCC2CCS(=O)(=O)C2)n1 (stereo not given), the INHIBITION is reported as -12.82%. Molecule O=C1COC2(CCN(S(=O)(=O)C3CC3)CC2)CN1c1cccnc1 has an INHIBITION of 10.37%. For COC(=O)C1CCN(C(=O)Cn2nc(C)nc2-c2ccccc2)CC1, the INHIBITION was 50.32%. Work on CCOCc1cncc2c1CCN(S(=O)(=O)c1cccc(C)c1)C2 yielded an INHIBITION of 9.36%. Work on CCS(=O)(=O)N1CCC(Nc2ccc(C#N)cc2F)CC1 yielded an INHIBITION of 1.36%. FC1(F)CCN(Cc2cccnc2)CC12CCN(c1ccccc1)C2 (stereo not given) was tested, and the INHIBITION was 31.41%. In the case of CO[C@@H]1CO[C@@]2(CCCN(Cc3nc(C)cs3)C2)C1, the INHIBITION is reported as -61.54%. Work on Cc1cc(C(=O)N2CCCCC2c2nc3cc(F)ccc3[nH]2)no1 (stereo not given) yielded an INHIBITION of 33.92%. Work on O=C1CCC2(CCC(NCc3ccsc3)CC2)N1Cc1ccccc1 (stereo not given) yielded an INHIBITION of 31.5%. CCn1ccnc1CNCC(c1ccc(C)s1)N1CCOCC1 (stereo not given) gave an INHIBITION of 76.65%. Work on CCCn1nnnc1CN(c1ccc(N2CCOCC2)cc1)C(C)C yielded an INHIBITION of 36.28%. In the case of Cc1noc(C)c1CN1C(=O)[C@@H]2CC[C@H]1CN(Cc1cscn1)C2, the INHIBITION is reported as -55.91%. O=C1CC(c2ccc(CO)o2)c2cnn(Cc3ccco3)c2N1 (stereo not given) was tested, and the INHIBITION was -1.11%. Molecule CCOCC(=O)N1C[C@H]2CC[C@@H](C1)N(Cc1ccccn1)C2=O has an INHIBITION of 37.77%. CC(C)(C)C(CCO)NC(=O)Nc1ccncc1 (stereo not given) gave an INHIBITION of 6.84%. CS(=O)(=O)CCN1CCCC1c1noc(C2CC2)n1 (stereo not given) showed an INHIBITION of 21.83%. Cc1nsc(C(=O)NCCc2ccc(F)cc2)n1 gave an INHIBITION of -0.59%. In the case of CN(C)c1cc(C2CCCN(S(=O)(=O)c3cn(C)cn3)C2)ccn1 (stereo not given), the INHIBITION is reported as 36.15%. For Cc1nc(N2CCCC2)nc2c1CCN(C(=O)CC1CC1)CC2, the INHIBITION was -24.79%. For Cn1c(CN2CCCCC2)nnc1C1CCN(c2nccc(N)n2)CC1, the INHIBITION was 21.2%. CCC(CO)N(Cc1ccco1)C(=O)c1ccccc1NC (stereo not given) gave an INHIBITION of 4.57%. For Cc1nc(CN2CCCC(N(C)Cc3nnc(C4CC4)o3)C2)no1 (stereo not given), the INHIBITION was -10.47%.
